This note sets out measurements from PubChem BioAssay (NCI).

Holding throughout (assay): NCI-60 one-dose screen, 48 h (100 = growth as untreated, 0 = no growth, -100 = all killed)
One experiment has as its system EKVX NSCLC. The following applies: 10 µM unless noted.
For another experiment, the system named is SN12C renal. The following applies: 10 µM unless noted.
Another experiment relates to UO-31 renal. The following applies: 10 µM unless noted.
In another experiment the test system is ACHN renal. The following applies: 10 µM unless noted.
The test system of another experiment is CAKI-1 renal. The following applies: 10 µM unless noted.
Another experiment relates to A498 renal. The following applies: 10 µM unless noted.
Another experiment has as its system CCRF-CEM leukemia. The conditions noted are these: 10 µM unless noted.
Another experiment relates to MOLT-4 leukemia. The conditions noted are these: 10 µM unless noted.
The subject of another experiment is SR leukemia. The conditions noted are these: 10 µM unless noted.
For another experiment, the system named is RPMI-8226 leukemia. The conditions noted are these: 10 µM unless noted.
The next experiment concerns OVCAR-8 ovarian. The conditions noted are these: 10 µM unless noted.
The test system of another experiment is OVCAR-5 ovarian. The following applies: 10 µM unless noted.
Another experiment deals with SK-OV-3 ovarian. The conditions noted are these: 10 µM unless noted.
The next experiment concerns IGROV1 ovarian. The following applies: 10 µM unless noted.
The test system of the next experiment is OVCAR-3 ovarian. The following applies: 10 µM unless noted.
The next experiment concerns HS 578T breast. The conditions noted are these: 10 µM.
The next experiment deals with NCI/ADR-RES ovarian. The following applies: 10 µM unless noted.
Another experiment has as its system TK-10 renal. The conditions noted are these: 10 µM unless noted.
The next experiment has as its system OVCAR-4 ovarian. The following applies: 10 µM unless noted.

Structures are written as SMILES. The panel holds about 83,000 compounds, 20% with a hit somewhere; the sample as a whole holds those more often.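 Assay: single dose, 48 h. Readout: percent growth (0 = no net growth; negative = cell death). Active: <10.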 Values without a mark were called inactive. Activity calls are given as the source filed them.

As to `CC(C)(C)CC(C)(C)NCc1cc(C(C)(C)C)cc(CNC(C)(C)CC(C)(C)C)c1O`, the growth is 37.2% with EKVX NSCLC; 69.3% with SN12C renal; 27.4% in the experiment on UO-31 renal; 37.4% in the experiment with ACHN renal; 55.3% in the experiment on CAKI-1 renal; 64.9% in the experiment with A498 renal. The growth was 49.3% with CCRF-CEM leukemia; 30.3% with MOLT-4 leukemia; 1.23% (active) with SR leukemia; 8.02% (active) in the experiment on RPMI-8226 leukemia; 86.4% with OVCAR-8 ovarian; 68.6% in the experiment with OVCAR-5 ovarian. In addition, the growth in the experiment with SK-OV-3 ovarian is 81.3%; with IGROV1 ovarian it was 61.1%; in the experiment with OVCAR-3 ovarian, 79.2%; in the experiment with HS 578T breast, 67.6%; in the experiment with NCI/ADR-RES ovarian, 55%.

Regarding `COc1ccc(/C=C(/C(=O)N2CCN(c3ccccc3)CC2)c2cc(OC)c(OC)c(OC)c2)cc1O`, the growth is 41% in the experiment with EKVX NSCLC; 31.4% in the experiment on SN12C renal; 45.6% in the experiment on UO-31 renal; 64% in the experiment with TK-10 renal; 33.1% with ACHN renal; -3.6% (active) with A498 renal. The growth in the experiment on CCRF-CEM leukemia was 8.16% (active); in the experiment with MOLT-4 leukemia it was 8.78% (active); with SR leukemia, 9.53% (active); with RPMI-8226 leukemia, 10.9%; with OVCAR-8 ovarian, 14.1%; in the experiment on OVCAR-4 ovarian, 55.7%. In addition, the growth in the experiment with IGROV1 ovarian was 32.2%; in the experiment with OVCAR-3 ovarian, -33.1% (active); in the experiment on HS 578T breast, 39.1%; in the experiment with NCI/ADR-RES ovarian it was 3.09% (active).

In the case of `C=C(C)c1ccc(/C=N/NC(N)=S)cc1`, the growth in the experiment with EKVX NSCLC is 7.97% (active); with SN12C renal it was 93.3%; in the experiment with UO-31 renal, 78.6%; with TK-10 renal, 103%; in the experiment with ACHN renal, 93.2%; in the experiment on A498 renal, 98.4%. Further, the growth in the experiment with CCRF-CEM leukemia was 64%; with MOLT-4 leukemia it was 75.3%; with SR leukemia it was 66.9%; with RPMI-8226 leukemia it was 72%; in the experiment with OVCAR-8 ovarian, 81.5%; in the experiment with OVCAR-4 ovarian it was 83.7%. Besides, the growth was 82.8% with IGROV1 ovarian, 101% with OVCAR-3 ovarian, 65.6% in the experiment with HS 578T breast and 97.8% in the experiment on NCI/ADR-RES ovarian.

Regarding `CC(=O)OC1Oc2ccccc2-c2oc3nc(=N)n(C)c-3cc21` (configuration not stated), the growth with EKVX NSCLC is 122%; in the experiment with SN12C renal, 108%; with UO-31 renal, 88.6%; in the experiment with TK-10 renal it was 155%; in the experiment with ACHN renal, 110%; in the experiment on A498 renal it was 138%. Also, the growth with CCRF-CEM leukemia was 77%; in the experiment with OVCAR-8 ovarian it was 98.6%; in the experiment on OVCAR-5 ovarian it was 107%; in the experiment on OVCAR-4 ovarian, 104%; in the experiment on SK-OV-3 ovarian, 104%; in the experiment with IGROV1 ovarian, 102%. In addition, the growth in the experiment on HS 578T breast was 143%; in the experiment on NCI/ADR-RES ovarian, 96%.

As for `CCSc1ccc([C@@H]2[C@@H](O)C(=O)N2c2cc(OC)c(OC)c(OC)c2)cc1`, the growth in the experiment with EKVX NSCLC is 52.3%; with SN12C renal, 38.8%; with UO-31 renal it was 50.5%; in the experiment on TK-10 renal it was 77.2%; in the experiment on ACHN renal it was 32.7%; in the experiment with A498 renal, -10.6% (active). For the same molecule, the growth in the experiment on CCRF-CEM leukemia is 11.9%; with MOLT-4 leukemia, 10.8%; in the experiment with SR leukemia, 11.7%; with RPMI-8226 leukemia, 8.48% (active); in the experiment with OVCAR-8 ovarian it was 16.1%; in the experiment with OVCAR-4 ovarian, 41.7%. Besides, the growth in the experiment on SK-OV-3 ovarian was 39.1%; in the experiment with OVCAR-3 ovarian it was -3.92% (active); in the experiment with HS 578T breast it was 46.5%; with NCI/ADR-RES ovarian, 8.62% (active).

As to `O=C(C(=O)c1cccnc1)c1cccnc1`, the growth in the experiment with EKVX NSCLC is 110%; in the experiment with SN12C renal it was 107%; in the experiment with UO-31 renal it was 105%; in the experiment on TK-10 renal it was 158%; in the experiment on ACHN renal it was 110%; in the experiment on A498 renal it was 55.6%. The growth was 120% in the experiment with CCRF-CEM leukemia; 82.6% in the experiment with OVCAR-8 ovarian; 101% with OVCAR-4 ovarian; 136% in the experiment on SK-OV-3 ovarian; 31% in the experiment with IGROV1 ovarian; 87.7% in the experiment on OVCAR-3 ovarian. For the same molecule, the results for the growth with HS 578T breast and in the experiment on NCI/ADR-RES ovarian were 99% and 97.5%, respectively.

As to `N#Cc1ccc(NC(=O)Nc2nc3ccc(OC(F)(F)F)cc3s2)cc1`, the growth was -6.94% (active) with EKVX NSCLC; -4.65% (active) in the experiment on SN12C renal; -2.76% (active) in the experiment on UO-31 renal; -10.6% (active) in the experiment with ACHN renal; -15.5% (active) with CAKI-1 renal; -28.1% (active) in the experiment on A498 renal. For the same molecule, the growth in the experiment with CCRF-CEM leukemia is 3.09% (active); with MOLT-4 leukemia, -13.9% (active); in the experiment with SR leukemia it was -38.4% (active); in the experiment with RPMI-8226 leukemia it was -9.16% (active); in the experiment with OVCAR-8 ovarian it was 8.91% (active); with OVCAR-5 ovarian, 16%. Moreover, the growth with SK-OV-3 ovarian was 0.444% (active); in the experiment with OVCAR-3 ovarian, 28.9%; with HS 578T breast it was -0.817% (active); with NCI/ADR-RES ovarian, -13.8% (active).

With `O=[N+]([O-])c1cc(F)c2cccnc2c1O`, the growth is 110% in the experiment on EKVX NSCLC; 93.5% in the experiment on SN12C renal; 73.6% in the experiment on UO-31 renal; 152% in the experiment with TK-10 renal; 89.4% with ACHN renal; 120% in the experiment with CCRF-CEM leukemia. For the same molecule, the growth in the experiment on OVCAR-8 ovarian was 88.8%; in the experiment with OVCAR-4 ovarian it was 102%; in the experiment on IGROV1 ovarian, 3.74% (active); in the experiment with OVCAR-3 ovarian it was 111%; with HS 578T breast it was 105%; with NCI/ADR-RES ovarian, 92.9%.

Regarding `CCCCn1cnc(-c2cc(-c3ccccc3)cc(C(F)(F)F)c2)n1`, the growth in the experiment on SN12C renal is 98.2%; with UO-31 renal, 87.9%; in the experiment on TK-10 renal, 102%; in the experiment with ACHN renal it was 106%; in the experiment with CAKI-1 renal, 91.5%; in the experiment on A498 renal it was 70.9%. Besides, the growth with CCRF-CEM leukemia is 97.1%; in the experiment on MOLT-4 leukemia it was 88.8%; in the experiment with SR leukemia, 89.5%; in the experiment on RPMI-8226 leukemia, 98.2%; with OVCAR-8 ovarian it was 97.5%; with OVCAR-5 ovarian it was 113%. The growth is 106% in the experiment on OVCAR-4 ovarian; 105% in the experiment with SK-OV-3 ovarian; 103% in the experiment with IGROV1 ovarian; 103% in the experiment on OVCAR-3 ovarian; 101% in the experiment with HS 578T breast; 103% with NCI/ADR-RES ovarian.

Consider `C=CCn1c(C)nc2cc(Nc3nc(N4CCOCC4)nc4nc[nH]c34)ccc21`, for which the growth with SN12C renal is 84.3%; with UO-31 renal, 87.4%; with TK-10 renal, 92.4%; with ACHN renal it was 93.7%; with CAKI-1 renal it was 93.8%; in the experiment with A498 renal, 37.5%. In addition, the growth in the experiment with CCRF-CEM leukemia is 89.9%; with MOLT-4 leukemia it was 74.4%; with SR leukemia, 85.6%; in the experiment with RPMI-8226 leukemia it was 71.9%; in the experiment with OVCAR-8 ovarian, 87.3%; in the experiment with OVCAR-5 ovarian, 74.1%. The growth with OVCAR-4 ovarian is 88.4%; in the experiment on SK-OV-3 ovarian, 82.6%; in the experiment with IGROV1 ovarian it was 72.9%; with OVCAR-3 ovarian it was 97.7%; in the experiment with HS 578T breast it was 57.3%; with NCI/ADR-RES ovarian, 108%.
